Here are results for 16 compounds from the supplement of paper PMC10981050.

What all share (assay): cell viability relative to vehicle control; higher = less cytotoxic
Common to all, as to settings: 10 µM

In experiment [1] the test system is K562. In outline:
(§1)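 Mutant clones made by CRISPR editing and their isogenic wild-type counterparts, from four leukaemia lines, were exposed to a single 10 µM dose of each library compound for 48 h. The supernatant was then removed and CellTiter-Glo luminescence was read. Viability was reported as percent of the on-plate vehicle control.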

In experiment [2] the test system is MARIMO. In outline: as §1
The test system of experiment [3] is MOLM14. A digest of the protocol: as §1
Experiment [4] has as its system OCI-AML2. A digest of the protocol:
as §1

SMILES strings stand for the structures. Several values for one entry are separate records, joined by “and”; a condition that tells them apart may be missing. Equal entries are not always repeated. Structures can show the parent of a compound that is named as a salt.

Regarding `CCCCCOc1ccccc1/C(=C\SC)n1ccnc1` [Neticonazole Hydrochloride], the cell viability in experiment [1] (SRSF2 genotype: SRSF2 P95H/wt) was 66.4% and 59.1%; in experiment [1] (SRSF2 genotype: SRSF2 wt/wt) it was 68.9%; in experiment [2] (SRSF2 genotype: SRSF2 P95H/wt), 45.7%; in experiment [2] (SRSF2 genotype: SRSF2 wt/wt) it was 39%; in experiment [3] (SRSF2 genotype: SRSF2 P95H/wt), 59.7%; in experiment [3] (SRSF2 genotype: SRSF2 wt/wt), 54.8%. Also, the values for the cell viability in experiment [4] (SRSF2 genotype: P95H/wt) and in experiment [4] (SRSF2 genotype: wt/wt) were 25.7% and 26%, respectively.
In the case of `CCOC(=O)c1ccc(N2NC(=O)C(=Cc3ccc([N+](=O)[O-])o3)C2=O)cc1`, the cell viability was 95.6% and 99.7% in experiment [1] (SRSF2 genotype: SRSF2 P95H/wt); 96% in experiment [1] (SRSF2 genotype: SRSF2 wt/wt); 95.8% in experiment [2] (SRSF2 genotype: SRSF2 P95H/wt); 90.9% in experiment [2] (SRSF2 genotype: SRSF2 wt/wt); 90.8% in experiment [3] (SRSF2 genotype: SRSF2 P95H/wt); 94.9% in experiment [3] (SRSF2 genotype: SRSF2 wt/wt). The cell viability in experiment [4] (SRSF2 genotype: P95H/wt) is 102%; in experiment [4] (SRSF2 genotype: wt/wt), 107%.
As to `Fc1ccc([C@@H]2CCNC[C@H]2COc2ccc3c(c2)OCO3)cc1` [Paroxetine HCl], the cell viability in experiment [1] (SRSF2 genotype: SRSF2 P95H/wt) was 63.6% and 68.3%; in experiment [1] (SRSF2 genotype: SRSF2 wt/wt), 67.6%; in experiment [2] (SRSF2 genotype: SRSF2 P95H/wt) it was 44%; in experiment [2] (SRSF2 genotype: SRSF2 wt/wt), 44.1%; in experiment [3] (SRSF2 genotype: SRSF2 P95H/wt), 47.7%; in experiment [3] (SRSF2 genotype: SRSF2 wt/wt), 56.5%. In addition, the cell viability amounted to 43% in experiment [4] (SRSF2 genotype: P95H/wt) and 52.4% in experiment [4] (SRSF2 genotype: wt/wt).
On to `CCOC(=O)Nc1cc(-c2ccc(C)c(NS(C)(=O)=O)c2)nn2c(C)nnc12` [Bromosporine], for which the cell viability in experiment [1] (SRSF2 genotype: SRSF2 P95H/wt) was 33.4% and 42%; in experiment [1] (SRSF2 genotype: SRSF2 wt/wt), 49.7%; in experiment [2] (SRSF2 genotype: SRSF2 P95H/wt) it was 9.42%; in experiment [2] (SRSF2 genotype: SRSF2 wt/wt), 13.9%; in experiment [3] (SRSF2 genotype: SRSF2 P95H/wt), 3.2%; in experiment [3] (SRSF2 genotype: SRSF2 wt/wt), 1.48%. In addition, the cell viability in experiment [4] (SRSF2 genotype: P95H/wt) was 1.03%; in experiment [4] (SRSF2 genotype: wt/wt), 4.94%.
Turning to `CC1OC2OC3C(OCC(O)C3O)OC(=O)C34CCC(C)(C)CC3C3=CCC5C6(C)CC(O)C(OC7OC(CO)C(O)C(O)C7OC7OCC(OC(=O)CC(C)(O)CC(=O)OC1C(OC1OCC(O)C(O)C1O)C2O)C(O)C7O)C(C)(CO)C6CCC5(C)C3(C)CC4O` (stereo not drawn) [Tubeimoside II], the cell viability in experiment [1] (SRSF2 genotype: SRSF2 P95H/wt) is 23.1% and 15.2%; in experiment [1] (SRSF2 genotype: SRSF2 wt/wt) it was 16.7%; in experiment [2] (SRSF2 genotype: SRSF2 P95H/wt), 46.2%; in experiment [2] (SRSF2 genotype: SRSF2 wt/wt), 70.6%; in experiment [3] (SRSF2 genotype: SRSF2 P95H/wt), 51.2%; in experiment [3] (SRSF2 genotype: SRSF2 wt/wt), 86.1%. Besides, the cell viability in experiment [4] (SRSF2 genotype: P95H/wt) is 28.5%; in experiment [4] (SRSF2 genotype: wt/wt) it was 38.4%.
On to `O=c1c(-c2ccc(O)cc2)coc2c([C@@H]3O[C@H](CO)[C@@H](O)[C@H](O)[C@H]3O)c(O)ccc12` [Puerarin (Kakonein)], for which the cell viability in experiment [1] (SRSF2 genotype: SRSF2 P95H/wt) was 109% and 101%; in experiment [1] (SRSF2 genotype: SRSF2 wt/wt), 97.2%; in experiment [2] (SRSF2 genotype: SRSF2 P95H/wt) it was 98.6%; in experiment [2] (SRSF2 genotype: SRSF2 wt/wt), 101%; in experiment [3] (SRSF2 genotype: SRSF2 P95H/wt), 102%; in experiment [3] (SRSF2 genotype: SRSF2 wt/wt), 102%. Moreover, the cell viability was 96.4% in experiment [4] (SRSF2 genotype: P95H/wt) and 102% in experiment [4] (SRSF2 genotype: wt/wt).
In the case of `CNC(=O)c1cnn(-c2nc(N)c3ncn([C@@H]4O[C@H](CO)[C@@H](O)[C@H]4O)c3n2)c1` [Regadenoson], the cell viability was 106% and 105% in experiment [1] (SRSF2 genotype: SRSF2 P95H/wt); 104% in experiment [1] (SRSF2 genotype: SRSF2 wt/wt); 102% in experiment [2] (SRSF2 genotype: SRSF2 P95H/wt); 103% in experiment [2] (SRSF2 genotype: SRSF2 wt/wt); 103% in experiment [3] (SRSF2 genotype: SRSF2 P95H/wt); 103% in experiment [3] (SRSF2 genotype: SRSF2 wt/wt). In addition, the cell viability in experiment [4] (SRSF2 genotype: P95H/wt) is 104%; in experiment [4] (SRSF2 genotype: wt/wt), 119%.
For the compound `CC[C@@]1(O)C(=O)OCc2c1cc1n(c2=O)Cc2cc3c(CN(C)C)c(O)ccc3nc2-1` [Topotecan HCl], the cell viability was 15% and 25% in experiment [1] (SRSF2 genotype: SRSF2 P95H/wt); 12.9% in experiment [1] (SRSF2 genotype: SRSF2 wt/wt); 5.05% in experiment [2] (SRSF2 genotype: SRSF2 P95H/wt); 3.35% in experiment [2] (SRSF2 genotype: SRSF2 wt/wt); 0.55% in experiment [3] (SRSF2 genotype: SRSF2 P95H/wt); 0.35% in experiment [3] (SRSF2 genotype: SRSF2 wt/wt). Further, the cell viability in experiment [4] (SRSF2 genotype: P95H/wt) came to 3.3%; in experiment [4] (SRSF2 genotype: wt/wt) it was 8.46%.
Turning to `NC(=O)NO` [Hydroxyurea (Cytodrox)], the cell viability was 102% and 106% in experiment [1] (SRSF2 genotype: SRSF2 P95H/wt); 103% in experiment [1] (SRSF2 genotype: SRSF2 wt/wt); 97.5% in experiment [2] (SRSF2 genotype: SRSF2 P95H/wt); 105% in experiment [2] (SRSF2 genotype: SRSF2 wt/wt); 109% in experiment [3] (SRSF2 genotype: SRSF2 P95H/wt); 108% in experiment [3] (SRSF2 genotype: SRSF2 wt/wt). Moreover, the cell viability in experiment [4] (SRSF2 genotype: P95H/wt) and in experiment [4] (SRSF2 genotype: wt/wt) was 108% in each case.
Turning to `COc1cc(/C=C/C(=O)O)ccc1O` [Fumalic acid (Ferulic acid)], the cell viability in experiment [1] (SRSF2 genotype: SRSF2 P95H/wt) was 98.4% and 103%; in experiment [1] (SRSF2 genotype: SRSF2 wt/wt), 100%; in experiment [2] (SRSF2 genotype: SRSF2 P95H/wt), 92.1%; in experiment [2] (SRSF2 genotype: SRSF2 wt/wt), 105%; in experiment [3] (SRSF2 genotype: SRSF2 P95H/wt) it was 103%; in experiment [3] (SRSF2 genotype: SRSF2 wt/wt) it was 101%. Besides, the figures for the cell viability in experiment [4] (SRSF2 genotype: P95H/wt) and in experiment [4] (SRSF2 genotype: wt/wt) were 92.9% and 105%, respectively.
Turning to `Nc1nc2n[nH]nc2c(=O)[nH]1` [Azaguanine-8], the cell viability is 85.3% and 81.8% in experiment [1] (SRSF2 genotype: SRSF2 P95H/wt); 82.5% in experiment [1] (SRSF2 genotype: SRSF2 wt/wt); 76.2% in experiment [2] (SRSF2 genotype: SRSF2 P95H/wt); 68.1% in experiment [2] (SRSF2 genotype: SRSF2 wt/wt); 82.7% in experiment [3] (SRSF2 genotype: SRSF2 P95H/wt); 86.6% in experiment [3] (SRSF2 genotype: SRSF2 wt/wt). For the same compound, the cell viability was 70.9% in experiment [4] (SRSF2 genotype: P95H/wt) and 54.6% in experiment [4] (SRSF2 genotype: wt/wt).
As for `Cc1c(C(=O)N2CCOc3ccc(-c4ccc(N)nc4)cc3C2)ccc(S(C)(=O)=O)c1F`, the cell viability in experiment [1] (SRSF2 genotype: SRSF2 P95H/wt) was 84.6% and 89.8%; in experiment [1] (SRSF2 genotype: SRSF2 wt/wt), 84.4%; in experiment [2] (SRSF2 genotype: SRSF2 P95H/wt), 81.4%; in experiment [2] (SRSF2 genotype: SRSF2 wt/wt), 76.9%; in experiment [3] (SRSF2 genotype: SRSF2 P95H/wt) it was 71.2%; in experiment [3] (SRSF2 genotype: SRSF2 wt/wt), 63.6%. The cell viability in experiment [4] (SRSF2 genotype: P95H/wt) was determined as 70%; in experiment [4] (SRSF2 genotype: wt/wt), 67.8%.
Consider `CCCCCCCCCCCCc1ccc(S(=O)(=O)Nc2nncs2)cc1`, for which the cell viability in experiment [1] (SRSF2 genotype: SRSF2 P95H/wt) was 107% and 104%; in experiment [1] (SRSF2 genotype: SRSF2 wt/wt), 102%; in experiment [2] (SRSF2 genotype: SRSF2 P95H/wt), 105%; in experiment [2] (SRSF2 genotype: SRSF2 wt/wt), 109%; in experiment [3] (SRSF2 genotype: SRSF2 P95H/wt) it was 105%; in experiment [3] (SRSF2 genotype: SRSF2 wt/wt), 106%. Also, the cell viability in experiment [4] (SRSF2 genotype: P95H/wt) turned out to be 98.7%; in experiment [4] (SRSF2 genotype: wt/wt), 111%.
For the compound `CCNc1nc(Nc2cc(F)c(C(=O)N3CCOCC3)cc2OC)ncc1C(F)(F)F`, the cell viability is 102% and 98.9% in experiment [1] (SRSF2 genotype: SRSF2 P95H/wt); 99.2% in experiment [1] (SRSF2 genotype: SRSF2 wt/wt); 93.3% in experiment [2] (SRSF2 genotype: SRSF2 P95H/wt); 109% in experiment [2] (SRSF2 genotype: SRSF2 wt/wt); 90% in experiment [3] (SRSF2 genotype: SRSF2 P95H/wt); 103% in experiment [3] (SRSF2 genotype: SRSF2 wt/wt). Besides, the cell viability was 87.8% in experiment [4] (SRSF2 genotype: P95H/wt) and 93.7% in experiment [4] (SRSF2 genotype: wt/wt).
Regarding `O=c1[nH]cnc2[nH]ncc12` [Allopurinol Sodium (Aloprim)], the cell viability in experiment [1] (SRSF2 genotype: SRSF2 P95H/wt) is 90.9% and 86.7%; in experiment [1] (SRSF2 genotype: SRSF2 wt/wt), 90.5%; in experiment [2] (SRSF2 genotype: SRSF2 P95H/wt) it was 89.1%; in experiment [2] (SRSF2 genotype: SRSF2 wt/wt), 93.1%; in experiment [3] (SRSF2 genotype: SRSF2 P95H/wt), 86.6%; in experiment [3] (SRSF2 genotype: SRSF2 wt/wt), 91%. In addition, the cell viability turned out to be 90.6% in experiment [4] (SRSF2 genotype: P95H/wt) and 95.1% in experiment [4] (SRSF2 genotype: wt/wt).
Take `CCCCCCCCN=c1ccn(CCCCCCCCCCn2ccc(=NCCCCCCCC)cc2)cc1` [Octenidine Dihydrochloride]: the cell viability in experiment [1] (SRSF2 genotype: SRSF2 P95H/wt) was 0.46% and 0.39%; in experiment [1] (SRSF2 genotype: SRSF2 wt/wt), 0.55%; in experiment [2] (SRSF2 genotype: SRSF2 P95H/wt), 0.32%; in experiment [2] (SRSF2 genotype: SRSF2 wt/wt), 0.34%; in experiment [3] (SRSF2 genotype: SRSF2 P95H/wt), 0.3%; in experiment [3] (SRSF2 genotype: SRSF2 wt/wt) it was 0.33%. Also, the cell viability in experiment [4] (SRSF2 genotype: P95H/wt) amounted to 0.29%; in experiment [4] (SRSF2 genotype: wt/wt), 0.41%.
